Experiment [1] in a line: A CellTox Green Cytotoxicity Assay to monitor cytotoxicity in HEK293 cells - 32 hour (AID 1224881). Further: nearly all actives have a fitted effect of over 40% in size. The essentials: (§1)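 Fluorescence from a DNA-binding dye excluded by viable cells was measured repeatedly in the same HEK293 wells (600 cells/well) during continuous compound exposure at 37 C. Each assay gives one read point: 0, 8, 16, 24, 32 or 40 h.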
Experiment [2] is described as follows: A CellTox Green Cytotoxicity Assay to monitor cytotoxicity in HepG2 cells - 0 hour (AID 1224882). Further: nearly all actives have a fitted effect of over 35% in size. In a few lines:
(§2)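 Real-time cytotoxicity: fluorescence of a cell-impermeant cyanine dye binding DNA of dead HepG2 cells, measured repeatedly (0–40 h) during compound exposure at 37 C. Cells seeded 600/well with reagent, dosed after 5 h.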

Experiment [3] is described as follows: A CellTox Green Cytotoxicity Assay to monitor cytotoxicity in HepG2 cells - 32 hour (AID 1224883). Further: nearly all actives have a fitted effect of over 50% in size. In a few lines:
as §2

A short description of experiment [4]: A CellTox Green Cytotoxicity Assay to monitor cytotoxicity in HEK293 cells - 8 hour (AID 1224884). Further: nearly all actives have a fitted effect of over 35% in size. The essentials:
as §1

Experiment [5] is described as follows: qHTS RealTime-Glo MT Cell Viability Assay in HEK293 cells - 24 hour (AID 1224886). Further: top concentration of the series differs between compounds; nearly all actives have a fitted effect of over 50% in size. The essentials: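 Nonlytic real-time viability readout: viable cells convert prosubstrate to NanoLuc substrate, giving luminescence proportional to live cell number. HEK293, 600 cells/well, compound added after 5 h, continuous culture at 37 C.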
A general note: In qHTS, concentration-response curves come from the screen itself.

Experiment [6] in a line: qHTS RealTime-Glo MT Cell Viability Assay in HEK293 cells - 8 hour (AID 1224887). Further: top concentration of the series differs between compounds; nearly all actives have a fitted effect of over 50% in size. The essentials:
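Luminescence, which tracks viable cell number through reduction of the prosubstrate to a NanoLuc substrate, was read over continuous 37 C culture. Cells (600/well) were premixed with reagent and rested 5 h before 23 nL of compound in DMSO was pinned.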

Experiment [7] can be described thus: A CellTox Green Cytotoxicity Assay to monitor cytotoxicity in HEK293 cells - 16 hour (AID 1224888). Further: nearly all actives have a fitted effect of over 35% in size. In a few lines: as §1
Experiment [8] can be described thus: qHTS RealTime-Glo MT Cell Viability Assay in HepG2 cells - 0 hour (AID 1224889). Further: nearly all actives have a fitted effect of over 50% in size. The essentials:
(§3)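 Luminescence read-out: viable HepG2 cells reduce a prosubstrate to a NanoLuc substrate, giving a signal proportional to live cell number. Reads taken at 0, 8, 16, 24, 32 and 40 h of compound exposure at 37 C.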

The nature of experiment [9]: A CellTox Green Cytotoxicity Assay to monitor cytotoxicity in HepG2 cells - 8 hour (AID 1224890). Further: nearly all actives have a fitted effect of over 45% in size. The essentials:
as §2

The nature of experiment [10]: qHTS assay to identify small molecule antagonists of the estrogen receptor alpha (ER-alpha) signaling pathway using the BG1 cell line in the presence of 0.1 nM 17-beta-estradiol - cell viability counter screen (AID 1259241). Further: nearly all actives have a fitted effect of over 40% in size. In a few lines: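 Following 5 days in phenol red-free medium with charcoal-stripped serum, VM7Luc4E2 cells received test compounds alongside 0.1 nM 17beta-estradiol (final) at 37C for 22 hr. Live cells were then quantified via protease-substrate fluorescence.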

Experiment [11] is described as follows: qHTS assay to identify small molecule antagonists of the androgen receptor (AR) signaling pathway using the MDA cell line in the presence of 0.5 nM R1881 - cell viability counter screen (AID 1259242). Further: nearly all actives have a fitted effect of over 45% in size. The essentials: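 Live-cell protease activity was measured by CellTiter-Fluor fluorescence after 30 min. Before that, MDA-kb2 MMTV-luciferase cells had 16 hr at 37C without CO2, exposed to test compounds and 0.5 nM R1881 final.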

Experiment [12] deals with Androgen receptor (Homo sapiens) (UniProt P10275). The experiment can be described thus: qHTS assay to identify small molecule antagonists of the androgen receptor (AR) signaling pathway using the MDA cell line in the presence of 0.5 nM R1881 (AID 1259243). Further: nearly all actives have a fitted effect of over 50% in size. Further: potency means the concentration at half of the fitted maximal effect. In a few lines:
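Luminescent reporter readout (ONE-Glo, 30 min, room temperature) after 16 hr co-treatment of MDA-kb2 cells with test compounds and 0.5 nM R1881 final, at 37C without CO2. The MMTV-driven luciferase responds to both AR and GR.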

In experiment [13] the target is Estrogen receptor (Homo sapiens) (UniProt P03372). The experiment can be described thus: qHTS assay to identify small molecule antagonists of the estrogen receptor alpha (ER-alpha) signaling pathway using the BG1 cell line in the presence of 0.1 nM 17-beta-estradiol (AID 1259244). Further: nearly all actives have a fitted effect of over 50% in size. The essentials:
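Luciferase luminescence (ONE-Glo, 30 min at room temperature) was read after 22 hr at 37C exposure to compounds plus 17beta-estradiol at 0.1 nM final. Cells were VM7Luc4E2 with endogenous ER-alpha and an ERE-driven luciferase, pre-cultured 5 days in hormone-depleted medium.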

The nature of experiment [14]: qHTS assay to identify small molecule HDAC inhibitors (AID 1259364). Further: top concentration of the series differs between compounds; nearly all actives have a fitted effect of over 45% in size. In a few lines:
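Luminescence read after 30 min room-temperature HDAC-Glo incubation measures cellular class I/II HDAC activity. Compounds were applied for 2 hr at 37 C to HCT-116 wild-type cells seeded the day before.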

Experiment [15] can be described thus: qHTS assay to identify small molecule HDAC inhibitors - cell viability counter screen (AID 1259365). In a few lines:
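HCT-116 wild-type, overnight attachment; 2hr drug exposure, 37C; CellTiter-Glo luminescent ATP readout after 30min RT.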

The nature of experiment [16]: qHTS assay to identify small molecule antagonists of the sonic hedgehog signaling (Shh) pathway - cell viability counter screen (AID 1259367). Further: nearly all actives have a fitted effect of over 55% in size. The essentials:
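Cytotoxicity was assessed in parallel with Shh reporter activity by measuring live-cell protease fluorescence (CellTiter-Fluor) in NIH/3T3 cells stably carrying Gli1-Luc, treated with compound under conditioned medium stimulation for 23 hr plus 1 hr reagent incubation.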

A short description of experiment [17]: qHTS assay to identify small molecule agonists of the sonic hedgehog signaling (Shh) pathway (AID 1259368; calls by dose curve;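 further: NIH/3T3-derived 3T3Gli1-Luc cells carrying a stable Gli1-driven firefly luciferase reporter; series mostly up to about 92 µM; nearly all actives have a fitted effect of over 15% in size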). In a few lines: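 Luminescence was read after 30 min at room temperature with luciferase reagent. Before that, 3T3Gli1-Luc cells (NIH/3T3 clone, stable Gli1-Luc reporter; 2,000/well) were exposed to compounds for 24 hr at 37C, 5% CO2, compounds being added 4 hr post-plating.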

Experiment [18] in a line: qHTS RealTime-Glo MT Cell Viability Assay in HepG2 cells - 16 hour (AID 1224885). Further: nearly all actives have a fitted effect of over 50% in size. In a few lines: as §3
The nature of experiment [19]: qHTS assay to identify small molecule phospholipidosis (PLD) inducers (AID 1259344; active means well fitted curve in the direction sought with a large enough effect; an effect the other way counts as inactive or inconclusive). In a few lines: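 Cells (HepG2, 900 per well) attach for 4 h, receive LipidTOX Red and compound together, incubate 24 h at 37 C, are fixed 30 min with paraformaldehyde/Hoechst, then imaged at one site per well.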
Experiment [20] can be described thus: qHTS assay to identify small molecule agonists of the sonic hedgehog signaling (Shh) pathway - cell viability counter screen (AID 1259366). Further: nearly all actives have a fitted effect of over 50% in size. The essentials:
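Compounds in DMSO were pin-transferred onto 3T3 Gli1-Luc cells that had settled 4hr; plates then stood 24hr at 37C and 5% CO2. One hour before the end, CellTiter-Fluor was added and fluorescence recorded.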

Consider eight compounds from PubChem BioAssay (Tox21).

Records with an inconclusive call do not appear. Calls of active or inactive are those of the source. Unless noted, the call rests on the fitted dose curve; in most records, active means well fitted curve in the direction sought with a large enough effect in the repeat runs; inconclusive means weak or mixed curves; inactive means no such curve, though single readings can be large; an effect the other way counts as inactive or inconclusive.

Chain of Androgen receptor (Homo sapiens) (P10275 whole entry, looked up): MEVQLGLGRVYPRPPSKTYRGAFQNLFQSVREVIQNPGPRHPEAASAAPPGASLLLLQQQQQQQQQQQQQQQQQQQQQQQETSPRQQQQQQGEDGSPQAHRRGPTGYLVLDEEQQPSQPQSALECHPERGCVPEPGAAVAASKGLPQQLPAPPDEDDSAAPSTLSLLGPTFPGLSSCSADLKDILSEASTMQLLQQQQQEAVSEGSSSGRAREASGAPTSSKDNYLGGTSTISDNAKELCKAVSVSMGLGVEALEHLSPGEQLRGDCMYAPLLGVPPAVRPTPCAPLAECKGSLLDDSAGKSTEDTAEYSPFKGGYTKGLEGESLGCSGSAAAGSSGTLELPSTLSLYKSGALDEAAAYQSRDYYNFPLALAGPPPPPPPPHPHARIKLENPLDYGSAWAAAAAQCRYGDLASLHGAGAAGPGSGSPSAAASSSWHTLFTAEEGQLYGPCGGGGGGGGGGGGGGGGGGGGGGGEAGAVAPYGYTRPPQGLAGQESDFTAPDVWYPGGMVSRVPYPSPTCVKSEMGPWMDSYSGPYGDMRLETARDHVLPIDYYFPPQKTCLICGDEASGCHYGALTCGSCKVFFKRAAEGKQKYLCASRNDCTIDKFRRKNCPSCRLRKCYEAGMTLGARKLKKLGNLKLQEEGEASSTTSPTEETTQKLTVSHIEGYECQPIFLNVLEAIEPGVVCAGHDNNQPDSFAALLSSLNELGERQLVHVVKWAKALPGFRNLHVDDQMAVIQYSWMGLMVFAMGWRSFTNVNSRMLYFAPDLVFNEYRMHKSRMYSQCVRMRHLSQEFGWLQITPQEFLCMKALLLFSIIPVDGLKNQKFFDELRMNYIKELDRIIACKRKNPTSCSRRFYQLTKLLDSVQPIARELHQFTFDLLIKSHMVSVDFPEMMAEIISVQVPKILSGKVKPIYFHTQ
Chain of Estrogen receptor (Homo sapiens) (P03372 whole entry, looked up): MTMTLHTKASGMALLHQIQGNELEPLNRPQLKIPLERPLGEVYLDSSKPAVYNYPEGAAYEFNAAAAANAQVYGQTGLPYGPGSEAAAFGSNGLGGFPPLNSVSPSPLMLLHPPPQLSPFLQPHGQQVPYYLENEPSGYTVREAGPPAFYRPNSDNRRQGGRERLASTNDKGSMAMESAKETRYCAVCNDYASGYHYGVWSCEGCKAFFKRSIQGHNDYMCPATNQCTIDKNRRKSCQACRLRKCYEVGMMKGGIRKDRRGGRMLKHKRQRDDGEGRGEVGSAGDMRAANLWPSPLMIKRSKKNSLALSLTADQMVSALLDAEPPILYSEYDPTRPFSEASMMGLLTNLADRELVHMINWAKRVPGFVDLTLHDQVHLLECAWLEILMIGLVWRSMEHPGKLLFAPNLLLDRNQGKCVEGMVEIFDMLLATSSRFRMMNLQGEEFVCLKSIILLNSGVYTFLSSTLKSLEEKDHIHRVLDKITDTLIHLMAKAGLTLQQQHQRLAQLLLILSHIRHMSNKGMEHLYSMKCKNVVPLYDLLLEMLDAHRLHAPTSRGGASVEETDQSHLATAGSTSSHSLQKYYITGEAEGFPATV

Turning to `CC(=O)OCc1ccccc1`, the Potency result in experiment [1], in experiment [3], in [5], in experiment [6], in experiment [7] and in experiment [8] was “inactive” each time. In addition, the Potency result in experiment [10], in experiment [11], in [12], in experiment [13], in [14] and in experiment [16] was “inactive” each time. Moreover, the call in experiment [2], in experiment [4], in experiment [9], in experiment [15] and in experiment [17] was inactive.
Regarding `OCc1ccccc1`, the Potency result in experiment [1], in [3], in experiment [18], in experiment [5], in experiment [6] and in [7] was “inactive” throughout. In addition, the Potency result in experiment [8], in experiment [10], in [11], in experiment [12], in experiment [13] and in [14] was “inactive” each time. The Potency result in [16] is “inactive”. The compound was called inactive in experiment [2], in [9], in experiment [19], in experiment [15] and in [17].
Turning to `NC(=S)NNC(N)=S`, the Potency entry in [1], in experiment [3], in experiment [5], in experiment [6], in experiment [7] and in [8] was “inactive” each time. In addition, the Potency entry in experiment [10], in experiment [11], in experiment [14] and in [16] was “inactive” throughout. Moreover, the compound was called inactive in [2], in experiment [4], in [9], in experiment [15] and in experiment [17].
On to `CCOC(=O)n1ccn(C)c1=S`, for which the Potency entry in [1], in experiment [3], in [18], in experiment [5], in experiment [6] and in experiment [7] was “inactive” each time. Also, the Potency result in [8], in experiment [10], in [11], in experiment [13], in experiment [14] and in experiment [16] was “inactive” each time. Moreover, the compound was classed as inactive in experiment [2], in experiment [9], in experiment [19], in experiment [15] and in experiment [17].
Consider `CC(CCl)OP(=O)(OC(C)CCl)OC(C)CCl` (stereo not drawn), for which the Potency result in [1], in [3], in experiment [18], in experiment [5], in [6] and in [8] was “inactive” each time. The Potency result in experiment [10], in [11], in [13], in [14], in experiment [20] and in [16] was “inactive” in each case. The compound was called inactive in experiment [2], in experiment [9], in experiment [15] and in experiment [17].
In the case of `CC1(C)S[C@@H]2[C@H](NC(=O)COc3ccccc3)C(=O)N2[C@H]1C(=O)O`, the Potency entry in experiment [1], in experiment [3], in [18], in experiment [6], in [7] and in experiment [8] was “inactive” in each case. Further, the Potency entry in [10], in experiment [11], in experiment [13], in experiment [20] and in experiment [16] was “inactive” each time. Moreover, the outcome in [2], in [9], in experiment [15] and in experiment [17] was inactive.
As to `C=C(C)[C@H]1CC=C(C)C(=O)C1`, the Potency result in experiment [1], in experiment [3], in experiment [18], in experiment [6], in [7] and in experiment [8] was “inactive” throughout. Further, the Potency entry in experiment [10], in experiment [11], in experiment [14] and in [16] was “inactive” each time. The call in experiment [2], in experiment [9], in experiment [15] and in [17] was inactive.
With `OCc1cccc(Oc2ccccc2)c1`, the Potency result in experiment [1], in experiment [3], in experiment [5], in [6], in [7] and in experiment [8] was “inactive” throughout. Further, the Potency result in experiment [10], in experiment [11], in experiment [14], in experiment [20] and in experiment [16] was “inactive” each time. For the same compound, the compound was classed as inactive in [2], in experiment [9], in experiment [15] and in experiment [17]. In addition, the Potency in experiment [12] was 31.1 µM (active).
